Screening results as filed in PubChem.
Rows were chosen to be rich in hits. Some 3.2% of all compounds tested hit in one or more screens of this group.
BRCT PPI red – inhibitors of human BRCA1 BRCT-phosphoprotein interaction (red fluorophore) | P38398 | BRCT-phosphopeptide binding, red fluorescence polarization | Potency, µM (titrated, usually from 76.9 µM), without a hit: top-dose activity change, negative = inhibition, usual class: inhibitors | 0.03% of 75,000 active | AID 892; further: on the % scale 0 is the no-effect control and ±100 the full control effect
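Rhodamine-labelled pBACH1 10-mer (100 nM) bound to BRCT domain (100 nM) at pH 7.3; compounds incubated 12 min room temperature, polarization read. Free peptide defines full inhibition; unlabelled decapeptide titrated as control.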
YjeE inh – YjeE (TsaE) inhibition, E. coli. AID 605. 0.05% of 71,000 active. Potency, µM. purified YjeE enzyme, qHTS inhibition assay
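Purified YjeE (10 uM) with BODIPY Texas Red-labeled ADP probe (2 uM); compounds pin-transferred, 15 min at room temperature. Binding inhibition read as decreased fluorescence polarization; ADP titration as control.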
BRCT PPI green – inhibitors of human BRCA1 BRCT-phosphoprotein interaction (green fluorophore) | BRCA1 BRCT-phosphopeptide binding, green fluorescence polarization | Potency, µM (series often up to 76.9 µM), without a hit: top-dose activity change, negative = inhibition, usual class: inhibitors | 0.05% of 75,000 active | AID 875;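 further: potency means the concentration at half of the fitted maximal effect; plate controls were peptide without protein for full effect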
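Fluorescence polarization: His-tagged BRCT (~35 kDa BRCA1 C-terminus, 250 nM) bound to 100 nM fluorescein-labeled phosphorylated 10-aa BACH1 peptide, pH 7.3 phosphate buffer with DTT and Tween 20. Compounds incubated 12 min at room temperature; inhibition read as lowered polarization.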
Pol III holo inh – blocks replication by bacterial DNA polymerase III holoenzyme; Potency, µM (top dose mostly 57.1 µM), inactives show at the highest dose activity change, negative = inhibition; 0.25% of 71,000 active; reconstituted DNA polymerase III holoenzyme replication, biochemical; further: potency means the concentration at half of the fitted maximal effect; on the % scale 0 is the no-effect control and ±100 the full control effect
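Reconstituted *E. coli* holoenzyme (0.35 nM Pol III, 1 nM beta, 154 nM SSB, 2 nM primase) was preincubated with compound for 15 min at RT. Synthesis on 1.4 nM ssM13Gori ran 35 min, then was stopped with PicoGreen/EDTA and read as dsDNA fluorescence.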
TSHR ag – activates the human thyroid stimulating hormone receptor | P16473 | HEK293-CNG-TSHR cells (CNG channel as cAMP sensor), membrane potential dye, cAMP | Potency, µM (top dose mostly 57.1 µM), inactives show at the top dose activation, actives largely listed as activators | 0.48% of 73,000 active; active means well fitted activation curve with a large enough effect in the main read-out, with a control signal flat, not every such curve was filed as active; inconclusive means small, poorly fitted or top-dose-only effect, or a change in a side signal; inactive means no such curve, though single readings can be large or run the other way; % of control where 0% means no effect;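 further: the control signal comes from parental cells without the receptor; potency means the concentration at half of the fitted maximal effect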
Target sequence (P16473 whole entry, looked up): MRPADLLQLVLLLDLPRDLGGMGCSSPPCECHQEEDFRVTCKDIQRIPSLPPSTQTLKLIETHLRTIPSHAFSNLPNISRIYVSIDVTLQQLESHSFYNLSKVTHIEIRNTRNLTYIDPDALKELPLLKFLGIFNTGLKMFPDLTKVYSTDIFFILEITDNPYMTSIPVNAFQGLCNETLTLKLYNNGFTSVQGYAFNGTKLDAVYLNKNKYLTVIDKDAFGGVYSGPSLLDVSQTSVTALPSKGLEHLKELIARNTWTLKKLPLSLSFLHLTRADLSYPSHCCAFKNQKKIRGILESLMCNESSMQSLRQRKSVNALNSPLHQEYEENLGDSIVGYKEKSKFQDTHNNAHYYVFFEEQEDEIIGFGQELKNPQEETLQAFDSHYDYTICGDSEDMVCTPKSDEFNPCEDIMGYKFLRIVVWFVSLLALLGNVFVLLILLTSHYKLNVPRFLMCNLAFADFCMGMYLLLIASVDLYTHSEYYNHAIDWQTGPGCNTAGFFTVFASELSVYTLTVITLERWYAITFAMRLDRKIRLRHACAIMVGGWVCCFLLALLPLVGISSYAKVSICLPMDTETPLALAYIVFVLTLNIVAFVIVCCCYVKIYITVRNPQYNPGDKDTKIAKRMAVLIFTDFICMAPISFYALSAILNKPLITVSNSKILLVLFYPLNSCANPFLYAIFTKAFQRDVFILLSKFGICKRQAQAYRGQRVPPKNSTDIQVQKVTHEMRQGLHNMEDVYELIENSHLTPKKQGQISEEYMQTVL
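HEK 293 cells stably expressing TSHR and a cAMP-gated CNG channel; parental CNG-only cells as counterscreen. Cells preloaded 60 min with membrane potential dye plus 100 uM RO 20-1724, then compound 30 min; fluorescence read at 590 nm.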
HEK293 cAMP cs – raises cAMP in parental HEK293 cells, TSHR agonist counter-screen. Potency, µM (highest dose often 57.1 µM), without a hit: at the highest dose activation, usual class: activators. parental HEK293 CNG cAMP sensor, membrane potential fluorescence. 2.5% of 73,000 active; further: potency means the concentration at half of the fitted maximal effect; % of control where 0% means no effect; nearly all actives have a fitted effect of over 55% in size
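Parental HEK 293 cells stably expressing a modified CNG channel (no TSHR) report cAMP rise as membrane depolarization. Membrane potential dye with 100 uM RO 20-1724 was loaded for 60 min at room temperature, then compound added for 30 min; fluorescence read at 590 nm.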
Numbers without * were called inactive; i = inactive; ? = inconclusive; / = no result shown; ! = not active in a repeat; [ ] = remark or other dose. Unless noted, the call rests on the fitted dose curve; in most records, active means well fitted curve in the direction sought with a large enough effect; inconclusive means small, poorly fitted or top-dose-only effect, or another doubt; inactive means no such curve, though single readings can be large; an effect the other way counts as inactive or inconclusive.

SMILES	BRCT PPI red	YjeE inh	BRCT PPI green	Pol III holo inh	TSHR ag	HEK293 cAMP cs
CCc1nc(NCc2ccccn2)c2oc3ccccc3c2n1	-1%	i	1%	-7%	?	?
COc1cccc(C2CC(c3ccc(F)cc3)Nc3nc(N)nn32)c1 (configuration not stated)	0%	i	-2%	2%	3%	4%
Cc1nc(SCC(=O)NCc2ccco2)c2c3c(sc2n1)CCCC3	-2%	i	0%	0%	?	13µM*
CCOC(=O)CSc1nc2c(sc3ccccc32)c(=O)n1CCCN1CCOCC1	0%	i	4%	-4%	?	13µM*
COc1cc(OC)cc(C(=O)N(Cc2nc(-c3cccc(C)c3)no2)C(C)C)c1	0%	i	2%	2%	?	32µM*
CN(Cc1ccco1)c1nc(-c2ccccc2Cl)nc2ccccc12	2%	i	-2%	-2%	18%	23%
Cc1noc(C)c1C(=O)N1CCC2(CCCN(Cc3ccc(C#N)cc3)C2)CC1	-1%	i	-1%	-7%	-6%	-4%
CCC(=O)N(Cc1cc2cc(OC)ccc2[nH]c1=O)c1ccc(C)cc1C	2%	i	4%	-1%	?	32µM*
CCC(C)(C)NC(=O)C(c1cccs1)N(CC1CCCO1)C(=O)Cn1nnc2ccccc21 (configuration not stated)	1%	i	-1%	-5%	?	?
COc1ccc(C)cc1NC(=O)CN1CCN(c2ccccc2F)CC1	0%	i	0%	1%	?	16µM*
Nc1nc(SCC(=O)N2CCCc3ccccc32)[nH]c(=O)c1-c1ccccc1	1%	i	0%	-3%	/	24%
CCCn1c(SCC(=O)Nc2nnc(CC)s2)nc2c1c(=O)n(C)c(=O)n2C	1%	i	-1%	-7%	4%	8%
CCCCCCOc1ccccc1C(N)=O	-1%	/	0%[3.08 µM]	/	/	/
COc1ccc(-c2noc(CN(C(=O)c3ccc(OC(C)=O)cc3)C(C)C)n2)cc1OC	0%	i	1%	-7%	25µM*	1%
NC(=O)COC(=O)CNC(=O)c1ccc(Cl)cc1	0%	i	-2%	-1%	6%	-1%
CC(=O)N1CC=CC1(CC(C)C)C(=O)NCc1ccc(C)o1 (configuration not stated)	0%	i	-2%	-5%	4%	13%
C=CCOc1ccccc1/C=N/O	-1%	i	0%	-7%	?	25µM*
CC[C@@H](c1ccc2cc(O)ccc2c1)C(C)(C)C(=O)O	-2%[15.4 µM]	i	-5%[15.4 µM]	-1%[11.4 µM]	2%[11.4 µM]	-9%[11.4 µM]
COc1ccc2c(c1)c(CC(=O)N1CCOCC1)c(C)n2C(=O)c1ccc(Cl)cc1	-1%	i	3%	-2%	?	40µM*!
O=C(Nc1cccc(C(=O)Nc2ccc(S(=O)(=O)O)c3cc(S(=O)(=O)O)cc(S(=O)(=O)O)c23)c1)Nc1cccc(C(=O)Nc2ccc(S(=O)(=O)O)c3cc(S(=O)(=O)O)cc(S(=O)(=O)O)c23)c1	8%	i	3%	13µM*	?	?
O=C(CCn1nc(-c2ccccc2)c2ccccc2c1=O)N1CCN(c2ccccc2)CC1	-1%	i	1%	4%	?	25µM*
COc1ccc(NC(=O)CC2SC(=NCc3ccccc3OC)NC2=O)cc1 (configuration not stated)	-1%	i	0%	-5%	?	?
O=C(CSc1ncnc2nc[nH]c12)c1ccccc1	0%[15.4 µM]	i	0%[15.4 µM]	-2%[11.4 µM]	3%[11.4 µM]	-10%[11.4 µM]
CCCn1c(SCC(=O)NCCc2ccccc2)nnc1-c1ccccn1	-1%	i	-2%	-2%	5%	22%
O=C(Nc1ccccc1N1CCN(c2ccc(F)cc2)CC1)C1CCCCC1	2%	i	-1%	-2%	?	3.2µM*
SMILES	BRCT PPI red	YjeE inh	BRCT PPI green	Pol III holo inh	TSHR ag	HEK293 cAMP cs
Cc1cc(NC(=O)c2ccc3c(c2)C(=O)N(Cc2cccnc2)C3=O)no1	1%	i	0%	0%	-7%	3%
CN(C)Cc1ccccc1-c1nc(N(C)C)c2ccccc2n1	0%	i	1%	-6%	?	10µM*
N#Cc1nc(Cc2ccccc2)oc1NCc1cccnc1	-1%	i	-1%	-1%	5%	4%
Nc1ncnc2oc(-c3ccco3)c(-c3ccco3)c12	?	100µM*	-27%	10µM*	-15%	12%
COc1cc(C2N(c3ccccc3)CCN2c2ccccc2)cc(OC)c1OC	0%	i	-2%	-2%	3.2µM*	29%
O=C1OC2(c3cc(Br)c(O)c(Br)c3Oc3c2cc(Br)c(O)c3Br)c2c(Cl)c(Cl)c(Cl)c(Cl)c21	2.5µM*	40µM*	?	78%	?	16µM*
Cc1cccc([N+](=O)[O-])c1C(=O)O	0%	i	-2%	-5%	17%	26%
Nc1nnc(SCC(=O)NCc2ccc3c(c2)OCO3)s1	-1%	i	-2%	1%	-8%	-6%
C=CCn1c(C)cc(C(=O)CSc2nnc(Cc3ccccc3)o2)c1C	0%	i	-1%	-4%	?	?
CC(=O)c1cc2c(cc1NC(=O)CN1CCN(c3cccc(C(F)(F)F)c3)CC1)OCO2	-2%	i	-1%	-4%	?	16µM*
CCCOc1nc2c(c(=O)n(C)c(=O)n2C)n1Cc1cccc2ccccc12	2%	i	0%	-1%	?	32µM*
C=COCCn1c(-c2nonc2N)nc2ccccc21	2%	i	1%	-6%	?	25µM*
COc1ccc(CCNc2ncnc3c2oc2ccccc23)cc1OC	1%	i	-2%	-8%	?	13µM*
c1ccc(Cn2c(-c3ccco3)nc3nc4ccccc4nc32)cc1	0%	i	4%	-4%	8%	19%
O=C(OCc1nnc(-c2ccccc2)o1)c1ccc2c(c1)OCCO2	0%	i	4%	-2%	?	13µM*
CC(C)CNC(=O)CN(C1CCCCC1)S(C)(=O)=O	0%	i	-1%	-5%	?	?
CCOc1ccc2[nH]c(=O)c(CN(Cc3ccco3)C(CC)c3nnnn3Cc3ccccc3)cc2c1 (configuration not stated)	-1%	i	2%	-1%	/	7%
O=C(COC(=O)CCCc1c[nH]c2ccccc12)Nc1ccc2c(c1)OCO2	-2%	i	-4%	-2%	24%	29%
